Here are results for 21 molecules from PubChem BioAssay (NCI).

Compounds without any hit were thinned out: in the full panel of roughly 79,000, 15% have a hit. Unmarked numbers belong to inactive results. Activity calls are given as the source filed them. No stated cut-off is given here; in the data, active means growth inhibition above about 70%; inactive means the rest.

A short description of test [1]: NCI Yeast Anticancer Drug Screen. Data for the rad50 strain (AID 155).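 Further: 0% = growth of vehicle-only cultures of the same strain.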 The conditions noted are these: S. cerevisiae rad50 strain growth inhibition; at 50.0 µM; active compounds read high. In a few lines: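 Vehicle-treated cultures provide the reference for the growth inhibition reported for compound-exposed, repair-deficient yeast.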
A short description of test [2]: NCI Yeast Anticancer Drug Screen. Data for the mec2-1 strain (AID 157). The conditions noted are these: S. cerevisiae mec2-1 strain, at 50.0 µM, active compounds read high. A digest of the protocol:
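Growth inhibition is read against vehicle-treated controls after compound exposure of the mec2-1 yeast strain, which is defective in DNA damage repair or cell cycle control.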

The nature of test [3]: NCI Yeast Anticancer Drug Screen. Data for the sgs1 mgt1 strain (AID 161).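 Further: 0% = growth of cultures given vehicle only.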 Particulars: S. cerevisiae sgs1 mgt1 strain, at 50.0 µM, active compounds read high. In a few lines:
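This yeast growth screen uses a strain with defined DNA-repair lesions; compound-treated growth is compared with vehicle-treated growth.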

Test [4] in a line: NCI Yeast Anticancer Drug Screen. Data for the cln2 rad14 strain (AID 165).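 Further: 0% = growth equal to vehicle treated cultures.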 Particulars: S. cerevisiae cln2 rad14 strain, at 50.0 µM, active compounds read high. In a few lines:
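Growth inhibition, relative to vehicle-treated controls, is the read-out. The test organism is a yeast strain with defined genetic alterations, cln2 rad14.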

Test [5] can be described thus: NCI Yeast Anticancer Drug Screen. Data for the bub3 strain (AID 167). The conditions noted are these: S. cerevisiae bub3 mutant strain, at 50.0 µM, active compounds read high. In a few lines: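 Mutant yeast screening strain plus compound; vehicle-treated cultures serve as the 0% inhibition reference.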
Test [6] in a line: NCI Yeast Anticancer Drug Screen. Data for the mlh1 rad18 strain (AID 175). Particulars: S. cerevisiae mlh1 rad18 strain growth inhibition; at 50.0 µM; active compounds read high. In a few lines:
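Cells of a genetically altered yeast strain, deficient in DNA damage repair, were treated with compound. Their growth was then compared with that of vehicle-treated cultures to give inhibition.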

With `CC(=O)OC12c3ccccc3C(c3ccccc31)C1C(=O)N(c3ccccc3O)C(=O)C12` (stereo unspecified), the growth inhibition in test [1] is -15.8%; in test [2] it was -17.4%; in test [3] it was -4.15%; in test [4] it was 6.2%; in test [5] it was -5.4%; in test [6] it was 7.7%.

Consider `CCOC(=O)C(=Cn1c(=S)[nH]c2cc(C)ccc21)C(=O)OCC`, for which the growth inhibition in test [1] was -19.8%; in test [2] it was -39.1%; in test [3] it was -16.2%; in test [4], 13.6%; in test [5] it was 0.1%; in test [6], -11.8%.

Consider `Cc1ccc(S(=O)(=O)OCC2CC=CCC2COC(=O)c2ccc([N+](=O)[O-])cc2)cc1` (stereo unspecified), for which the growth inhibition is 33.5% in test [1]; -5.55% in test [2]; 12.1% in test [3]; 15.1% in test [4]; 6.6% in test [5]; 6.4% in test [6].

Turning to `Nc1ccc(Nc2c3ccccc3nc3ccccc23)cc1`, the growth inhibition is 96% (active) in test [1]; 33% in test [2]; 23.4% in test [3]; 10.3% in test [4]; 23.4% in test [5]; 69.3% in test [6].

In the case of `CCOC(=O)/C(=C\n1c(=O)[nH]c(=O)[nH]c1=S)C(=O)c1ccccc1`, the growth inhibition was -22.8% in test [1]; -17.4% in test [2]; -9.25% in test [3]; 7.35% in test [4]; -17.9% in test [5]; -13.2% in test [6].

`CC(/C=N\NC(=S)SCc1ccccc1)=N/N=C(N)N`: the growth inhibition in test [1] is 52.4%; in test [2], 50.2%; in test [3], 57.2%; in test [4], -3.7%; in test [5], 52.9%; in test [6], 64.6%.

For `CC(C)C(=NNC(N)=O)C(C)C`, the growth inhibition in test [1] is 2.1%; in test [2], 2.2%; in test [3] it was -1.35%; in test [4], -3.7%; in test [5] it was -6.95%; in test [6], -8.4%.

`Cc1ccc(C(=O)c2ccccc2C(=O)O)cc1C`: the growth inhibition was 4.35% in test [1]; -4.35% in test [2]; -17.9% in test [3]; -18.4% in test [4]; 9.2% in test [5]; -18.6% in test [6].

For `CSc1ccc(NC(=O)Nc2cccc(F)c2)cc1`, the growth inhibition in test [1] was -2.15%; in test [2], 11.9%; in test [3], 27.2%; in test [4] it was -18.5%; in test [5], 42.5%; in test [6], 35.6%.

As to `CC(C)=CCC/C(C)=C/C=O`, the growth inhibition in test [1] is 9.1%; in test [2], 2.95%; in test [3] it was 5.1%; in test [4] it was 9.6%; in test [5], 7.95%; in test [6] it was 8.4%.

For `CCOC(=O)[C@]1(Br)CC[C@]1(Br)C(=O)OCC`, the growth inhibition in test [1] is 16.2%; in test [2], -12.7%; in test [3], -4.95%; in test [4] it was 10%; in test [5] it was -29.1%; in test [6], -62.8%.

As for `Cc1ccc(C(=O)O)c(=O)[nH]1`, the growth inhibition in test [1] was 3.65%; in test [2], -26.1%; in test [3], 5.3%; in test [4], 2.05%; in test [5] it was 7.3%; in test [6], -2%.

For `O=[N+]([O-])c1ccccc1C=NC12CC3CC(CC(C3)C1)C2`, the growth inhibition in test [1] is 15%; in test [2], -9.15%; in test [3] it was 9.95%; in test [4], -49.2%; in test [5] it was -15.3%; in test [6], 3.45%.

With `NC(=O)c1cc(Cl)ccc1O`, the growth inhibition in test [1] is 14.5%; in test [2], 12.5%; in test [3], 18.4%; in test [4], 3.1%; in test [5], -4.05%; in test [6], 11.6%.

Take `COc1cc(C(=O)n2c(=O)oc(=O)c3cc([N+](=O)[O-])ccc32)cc(OC)c1OC`: the growth inhibition is -15.4% in test [1]; -6.15% in test [2]; -16.4% in test [3]; -6.65% in test [4]; 1.6% in test [5]; 2.2% in test [6].

Take `CCCCCSC`: the growth inhibition in test [1] is 21%; in test [2] it was -12.1%; in test [3], 11.2%; in test [4], 10.1%; in test [5] it was 7.9%; in test [6] it was 28.6%.

With `CN(C)c1ccc(/C=N/NC(=O)c2cnc3ccccc3c2)cc1`, the growth inhibition in test [1] was -7.05%; in test [2], -4.95%; in test [3], -11.3%; in test [4], -0.4%; in test [5], 8.1%; in test [6], 17.4%.

As to `O=C(Oc1ccccc1)Oc1c(Cl)cc([N+](=O)[O-])cc1[N+](=O)[O-]`, the growth inhibition in test [1] is 25%; in test [2], 1.4%; in test [3], 5.25%; in test [4], 10.9%; in test [5], 0.45%; in test [6], 15.5%.

Turning to `O=C1NCC2(CCN(Cc3ccccc3)CC2)N1c1ccccc1`, the growth inhibition is 7.6% in test [1]; 3.05% in test [2]; 2.4% in test [3]; 4.85% in test [4]; -13.1% in test [5]; 13.7% in test [6].

Turning to `O=C1C(NS(=O)(=O)c2ccccc2)=C(N(Cc2ccccc2)Cc2ccccc2)C(=O)c2ccccc21`, the growth inhibition in test [1] was 9.1%; in test [2], 7.4%; in test [3], 26.1%; in test [4], 2.1%; in test [5] it was 8.95%; in test [6], -6.75%.

In the case of `C=NC1CCCCC1`, the growth inhibition is 0.95% in test [1]; -3.75% in test [2]; -10.6% in test [3]; 2% in test [4]; 14.7% in test [5]; 3.75% in test [6].
